High-throughput results from PubChem.
POLK inh: qHTS for Inhibitors of Polymerase Kappa; AID 588579, 2011; 400,000 tested, 0.53% active; DNA polymerase kappa (Homo sapiens), Q9UBT6; Potency, µM (doses to about 107 µM), inactives show at the highest dose activity, negative = inhibition, most hits filed as inhibitors; purified Pol kappa, fluorescent DNA synthesis assay, 10 min; further: potency means the concentration at half of the fitted maximal effect; on the % scale 0 is the no-effect control and ±100 the full control effect
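10 nM Pol kappa preincubated 15 min at room temperature with compounds, then reaction started with substrate at 50 nM final. Fluorescence read kinetically at 0 and 10 min; buffer-only wells served as negative control.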
Pol iota inh: qHTS for Inhibitors of Polymerase Iota; DNA polymerase iota (Homo sapiens), Q9UNA4; 390,000 tested, 1% active; Pol iota fluorescent replication assay, 10 min; Potency, µM (top dose mostly 115 µM), inactives show top-dose activity, negative = inhibition, most hits filed as inhibitors; AID 588590, 2011; further: potency means the concentration at half of the fitted maximal effect
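Pol iota at 10 nM preincubated 15 min with compounds at room temperature; reaction started with fluorescent substrate, 50 nM final. Fluorescence read kinetically at 0 and 10 min; buffer-only wells as negative control.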
POLH inh: qHTS for Inhibitors of Polymerase Eta. Potency, µM (highest dose often 114 µM), without a hit: at the highest dose activity change, negative = inhibition, actives largely listed as inhibitors. 390,000 tested, 1.2% active. AID 588591, 2011. recombinant Pol eta, fluorescent DNA replication assay; further: potency means the concentration at half of the fitted maximal effect; on the % scale 0 is the no-effect control and ±100 the full control effect
Target sequence (Q9Y253 whole entry, looked up): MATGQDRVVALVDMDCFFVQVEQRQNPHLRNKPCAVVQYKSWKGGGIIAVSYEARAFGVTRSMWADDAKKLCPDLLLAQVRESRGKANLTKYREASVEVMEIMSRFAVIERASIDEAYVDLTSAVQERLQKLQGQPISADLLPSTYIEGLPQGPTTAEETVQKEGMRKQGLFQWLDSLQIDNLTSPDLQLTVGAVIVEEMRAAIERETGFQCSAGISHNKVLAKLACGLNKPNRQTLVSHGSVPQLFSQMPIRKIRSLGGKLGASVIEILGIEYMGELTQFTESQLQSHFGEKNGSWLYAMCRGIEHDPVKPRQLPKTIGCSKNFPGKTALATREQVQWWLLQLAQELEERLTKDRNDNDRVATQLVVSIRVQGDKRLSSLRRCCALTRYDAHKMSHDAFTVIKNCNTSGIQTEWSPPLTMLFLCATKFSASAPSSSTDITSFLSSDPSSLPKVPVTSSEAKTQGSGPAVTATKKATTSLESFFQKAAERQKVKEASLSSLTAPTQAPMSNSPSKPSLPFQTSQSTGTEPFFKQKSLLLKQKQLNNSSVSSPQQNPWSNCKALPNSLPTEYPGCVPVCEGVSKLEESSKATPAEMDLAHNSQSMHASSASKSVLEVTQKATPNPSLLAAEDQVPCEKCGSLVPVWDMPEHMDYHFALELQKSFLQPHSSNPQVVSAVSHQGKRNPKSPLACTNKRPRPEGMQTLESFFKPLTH
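Pol eta at 10 nM preincubated with compounds 15 min at room temperature; reaction started with fluorescent substrate (50 nM final) and read kinetically at 0 and 10 min.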
PI5P4Ka inh: qHTS for Inhibitors of phosphatidylinositol 5-phosphate 4-kinase (PI5P4K); PI5P4Kalpha enzyme, ADP-Glo luminescence, 60 min; active compounds read low; max response, %; 330,000 tested, 1.2% active; AID 652105, 2013; active means max response of -50% or lower; inconclusive means between -30% and -50%; inactive means -30% or higher; further: value at the top dose of about 77 µM; on the % scale 0 is the no-effect control and ±100 the full control effect
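ADP-Glo luminescence end-point read after a 60 min room-temperature kinase reaction of PI5P4Kalpha plus substrate, initiated with ATP at 5 microM final. Buffer: 0.038 M HEPES pH 7.4, EGTA, 0.1% CHAPS, 5% DMSO.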
12-LOX inh: Primary qHTS assay for inhibitors of human arachidonate 12S-lipoxygenase (ALOX12): Round 2; Polyunsaturated fatty acid lipoxygenase ALOX12 (Homo sapiens), P18054; purified 12hLO, xylenol orange hydroperoxide absorbance; Potency, µM (titrated, usually from 108 µM), inactives show at the highest dose activity change, negative = inhibition, actives largely listed as inhibitors; 580,000 tested, 1.1% active; AID 1671190, 2021; further: potency means the concentration at half of the fitted maximal effect; on the % scale 0 is the no-effect control and ±100 the full control effect
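Purified human 12hLO (150 nM final) in 25 mM Hepes, 0.01% Triton X-100, pH 7.0 was preincubated 15 min at room temperature with compound. Then 40 uM arachidonic acid was added, 30 min. Hydroperoxide was read by Fe-XO absorbance ratio 573/405 nm.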
Pol beta inh: qHTS Assay for Inhibitors of DNA Polymerase Beta; AID 485314, 2010; Pol beta primer extension/strand displacement, fluorescence kinetic; P06746; 340,000 tested, 1.3% active; Potency, µM (top dose mostly 114 µM), for the others: at the highest dose activity change, negative = inhibition, actives largely listed as inhibitors; further: potency means the concentration at half of the fitted maximal effect; on the % scale 0 is the no-effect control and ±100 the full control effect
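Pol beta (10 nM) was preincubated with compound for 15 min at room temperature. The reaction was then started with 50 nM substrate and read immediately and after a further 10 min at room temperature.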
Starred values were filed as active, the others as inactive; ? = inconclusive; / = no result shown; ! = not confirmed by another sample; [ ] = dose if it differs, or a comment. The list is not random: actives were taken first. Their share in the collection is about 2.9%. Unless noted, the call rests on the fitted dose curve; in most records, active means well fitted inhibition curve with a large enough effect; inconclusive means small, poorly fitted or top-dose-only effect, or another doubt; inactive means no such curve, though single readings can be large or run the other way.

SMILES | POLK inh | Pol iota inh | POLH inh | PI5P4Ka inh | 12-LOX inh | Pol beta inh
Cc1ccccc1-c1ccc(COc2ccc3c(cnn3CCC(=O)O)c2)cc1 | / | / | / | / | 45µM* | /
O=C1c2c(O)cc(O)cc2O[C@@]12c1c(cc(O)c3c1O[C@H](c1ccc(O)cc1)[C@@H](O)C3)O[C@@H]2c1ccc(O)cc1 | ? | ? | -19% | -22 | ? | -11%
CCCn1nc(C)cc1CN(C)c1ccc(NC(=O)c2ccc(OC)cc2)cc1C(=O)O | / | / | / | / | 4.5µM* | /
CC(C)(C)c1cc(C(F)(F)F)c(C#N)c(=O)[nH]1 | -10% | 7% | 6% | 6 | ? | 0%
Cc1ccc(C(=O)OCC(=O)Nc2ncc(Cl)cc2Cl)cc1NC(=O)c1ccco1 | -28% | 50µM* | ? | / | ? | ?
CN(C)c1cccc(C(=O)N2CCC3(CC2)NC(=O)N(Cc2ccccc2)C3=O)c1 | / | / | / | / | 19% | /
COc1ccc(NC(=O)c2ccc3c(c2)N(C)C2CCCCCN2C3=O)c(OC)c1 (centres undefined) | / | / | / | / | 8% | /
CC1=CC(=O)C(C(=O)/C=C/c2ccc(C)s2)C(=O)O1 (centres undefined) | / | / | / | / | 14µM* | /
CC1C(=O)N2CCCc3cc(S(=O)(=O)N(Cc4ccccc4)c4ccccc4)cc1c32 (centres undefined) | / | / | / | / | 10µM* | /
COc1cc([C@@H]2c3cc4c(cc3C(O[C@@H]3O[C@@H]5CO[C@@H](c6cccs6)OC5[C@H](O)[C@H]3O)C3COC(=O)[C@@H]32)OCO4)cc(OC)c1O (some centres undefined) | / | / | / | / | 21% | /
O=C(OCC(=O)N1CCN(C(=O)c2ccco2)CC1)c1cc(-c2ccc(Cl)c(Cl)c2Cl)nc2ccccc12 | -5% | ? | ? | -3 | 11% | 6%
Clc1ccc(-c2ccc(CN3CC[C@H]4CC[C@@H](C3)N4)o2)cc1 | / | / | / | / | 38% | /
O=C(COC(=O)c1nc(-c2ccccc2)n(-c2ccccc2)n1)Nc1ccc(Cl)cc1 | / | / | / | / | -29% | /
Oc1ccc(/C=N/n2c(-c3ccccc3)n[nH]c2=S)cc1Br | -5% | -12% | -17% | -53* | 32µM* | 2%
Cc1cc(=O)[nH]c(Nc2cccc(Cl)c2C)n1 | 3% | 56% | -6% | -2 | -17% | 24%
O=S1(=O)CC(N2CCN(CCO)CC2)CN1Cc1cn(Cc2cccc(C(F)(F)F)c2)nn1 (centres undefined) | / | / | / | 5 | 25µM* | /
CC(C)(C)c1ccc(/C=N/NC(=S)NCc2ccccc2)cc1 | -15% | 130% | -10% | 14 | 45µM* | 34%
CCOC(=O)C1CCN(C(=O)COC(=O)c2ccc([N+](=O)[O-])o2)CC1 | -4% | 50µM* | 79µM* | -4 | 156% | /
COc1cccc(/C=C(/C#N)C(=O)c2c(Cl)cccc2Cl)c1 | / | / | / | / | 7.1µM* | /
N#CC1=C(N)Oc2c(c(=O)[nH]c3ccccc23)C1c1ccccc1Cl (centres undefined) | / | / | / | / | -16% | /
O=C1CC(c2ccccc2)N(C(=O)CNC(=O)c2ccc3ccccc3n2)CCCCCCN1 (centres undefined) | / | / | / | / | 56% | /
COc1ccccc1NS(=O)(=O)c1cccc(-n2c(O)c(C=Nc3ccccc3C(=O)O)c3ccccc3c2=O)c1 | -42% | ? | 20µM* | -69* | ? | 56µM*
COc1cc(-c2oc3cc(O)cc(O)c3c(=O)c2O[C@@H]2O[C@H](CO)[C@@H](O)[C@H](O)[C@H]2O)ccc1O | 6%[60.1 µM] | / | / | / | / | /
Cc1ccc(S(=O)(=O)CCC(=O)Nc2cccc(C)c2)cc1 | -9% | ? | -16% | 6 | -8% | 19%
C=CCn1c2ccccc2c(=O)c2cc(C#Cc3ccsc3)ccc21 | / | / | / | / | / | 5µM*
CNC(=O)[C@@H](C1CCCCC1)N1CCC[C@H]1C(=O)N1CCN(CCOC)CC1 | / | / | / | / | 16µM* | /
CCOc1cccc(CNC2CCCCC2)c1 | / | / | / | / | -18% | /
